Experimental data as given in PubChem BioAssay (NCATS).
Records with an inconclusive call do not appear. The source made the active and inactive calls. The call rests on the fitted dose curve; in most records, active means well fitted inhibition curve with a large enough effect; inconclusive means small, poorly fitted or top-dose-only effect; inactive means flat fitted curve, though single readings scatter.

Legend:
Experiment in all cases: qHTS profiling for inhibitors of Plasmodium falciparum proliferation (AID 504749); further: nearly all actives have a fitted effect of over 60% in size
CP215 = settings: P. falciparum in erythrocytes, SYBR Green DNA, 72 h; series mostly up to 28.7 µM
In short: (§1)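 Each compound contacts P. falciparum-infected red blood cells for 72 h at 37 C; lysis buffer (Tris, EDTA, saponin, Triton X, SYBR Green I) is added and fluorescence measured next morning; values normalized to controls.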

CP217 = settings: P. falciparum in erythrocytes, SYBR Green DNA, 72 h; series mostly up to 28.7 µM
In short: as §1

CP237 = settings: P. falciparum in erythrocytes, SYBR Green DNA, 72 h; series mostly up to 28.7 µM
In short: as §1

CP238 = settings: P. falciparum in erythrocytes, SYBR Green DNA, 72 h; series mostly up to 28.7 µM
In short: as §1

CP247 = settings: P. falciparum in erythrocytes, SYBR Green DNA, 72 h; series mostly up to 28.7 µM
In short: as §1

CP250 = settings: P. falciparum in erythrocytes, SYBR Green DNA, 72 h; series mostly up to 12.8 µM
In short: as §1

CP252 = settings: P. falciparum in erythrocytes, SYBR Green DNA, 72 h; series mostly up to 12.8 µM
In short: as §1

CP256 = settings: P. falciparum in erythrocytes, SYBR Green DNA, 72 h; series mostly up to 28.7 µM
In short: as §1

CP260 = settings: P. falciparum in erythrocytes, SYBR Green DNA, 72 h; series mostly up to 28.7 µM
In short: as §1

CP262 = settings: P. falciparum in erythrocytes, SYBR Green DNA, 72 h; series mostly up to 28.7 µM
In short: as §1

CP265 = settings: P. falciparum in erythrocytes, SYBR Green DNA, 72 h; series mostly up to 12.8 µM
In short: as §1

CP268 = settings: P. falciparum in erythrocytes, SYBR Green DNA, 72 h; series mostly up to 28.7 µM
In short: as §1

CP269 = settings: P. falciparum in erythrocytes, SYBR Green DNA, 72 h; series mostly up to 28.7 µM
In short: as §1

CP286 = settings: P. falciparum in erythrocytes, SYBR Green DNA, 72 h; series mostly up to 28.7 µM
In short: as §1

CP291 = settings: P. falciparum in erythrocytes, SYBR Green DNA, 72 h; series mostly up to 28.7 µM
In short: as §1

CP297 = settings: P. falciparum in erythrocytes, SYBR Green DNA, 72 h; series mostly up to 28.7 µM
In short: as §1

CP305 = settings: P. falciparum in erythrocytes, SYBR Green DNA, 72 h; series mostly up to 28.7 µM
In short: as §1

CP315 = settings: P. falciparum in erythrocytes, SYBR Green DNA, 72 h; series mostly up to 28.7 µM
In short: as §1

CP325 = settings: P. falciparum in erythrocytes, SYBR Green DNA, 72 h; series mostly up to 28.7 µM
In short: as §1

CP329 = settings: P. falciparum in erythrocytes, SYBR Green DNA, 72 h; series mostly up to 28.7 µM
In short: as §1

CP335 = settings: P. falciparum in erythrocytes, SYBR Green DNA, 72 h; series mostly up to 12.8 µM
In short: as §1

DIV14 = settings: P. falciparum in erythrocytes, SYBR Green DNA, 72 h; series mostly up to 28.7 µM
In short: as §1

DIV17 = settings: P. falciparum in erythrocytes, SYBR Green DNA, 72 h; series mostly up to 28.7 µM
In short: as §1

DIV30 = settings: P. falciparum in erythrocytes, SYBR Green DNA, 72 h; series mostly up to 28.7 µM
In short: as §1

Dd2 = settings: P. falciparum in erythrocytes, SYBR Green DNA, 72 h; series mostly up to 28.7 µM
In short: as §1

ECU = settings: P. falciparum in erythrocytes, SYBR Green DNA, 72 h; series mostly up to 28.7 µM
In short: as §1

FAB9 = settings: P. falciparum in erythrocytes, SYBR Green DNA, 72 h; series mostly up to 28.7 µM
In short: as §1

GB4 = settings: P. falciparum in erythrocytes, SYBR Green DNA, 72 h; series mostly up to 28.7 µM
In short: as §1

HB3 = settings: P. falciparum in erythrocytes, SYBR Green DNA, 72 h; series mostly up to 28.7 µM
In short: as §1

ICS = settings: P. falciparum in erythrocytes, SYBR Green DNA, 72 h; series mostly up to 28.7 µM
In short: as §1

JCK = settings: P. falciparum in erythrocytes, SYBR Green DNA, 72 h; series mostly up to 28.7 µM
In short: as §1

N140 = settings: P. falciparum in erythrocytes, SYBR Green DNA, 72 h; series mostly up to 28.7 µM
In short: as §1

P93_24 = settings: P. falciparum in erythrocytes, SYBR Green DNA, 72 h; series mostly up to 28.7 µM
In short: as §1

P94_40 = settings: P. falciparum in erythrocytes, SYBR Green DNA, 72 h; series mostly up to 28.7 µM
In short: as §1

PAD = settings: P. falciparum in erythrocytes, SYBR Green DNA, 72 h; series mostly up to 28.7 µM
In short: as §1

PC15 = settings: P. falciparum in erythrocytes, SYBR Green DNA, 72 h; series mostly up to 28.7 µM
In short: as §1

PC26 = settings: P. falciparum in erythrocytes, SYBR Green DNA, 72 h; series mostly up to 28.7 µM
In short: as §1

PC49 = settings: P. falciparum in erythrocytes, SYBR Green DNA, 72 h; series mostly up to 28.7 µM
In short: as §1

SC27B = settings: P. falciparum in erythrocytes, SYBR Green DNA, 72 h; series mostly up to 28.7 µM
In short: as §1

TAB109 = settings: P. falciparum in erythrocytes, SYBR Green DNA, 72 h; series mostly up to 12.8 µM
In short: as §1

TAB113 = settings: P. falciparum in erythrocytes, SYBR Green DNA, 72 h; series mostly up to 28.7 µM
In short: as §1

TAB165 = settings: P. falciparum in erythrocytes, SYBR Green DNA, 72 h; series mostly up to 28.7 µM
In short: as §1

W2 = settings: P. falciparum in erythrocytes, SYBR Green DNA, 72 h; series mostly up to 12.8 µM
In short: as §1

Measured: Potency

C[C@]12CC[C@H](OS(=O)(=O)O)CC1=CCC1C2CC[C@]2(C)C(=O)CC[C@@H]12 (stereo partly drawn)
inactive: CP215 | CP217 | CP237 | CP238 | CP247 | CP250 | CP252 | CP256 | CP260 | CP262 | CP265 | CP268 | CP269 | CP286 | CP291 | CP297 | CP305 | CP315 | CP325 | CP329 | CP335 | DIV14 | DIV17 | DIV30 | Dd2 | ECU | FAB9 | GB4 | HB3 | ICS | JCK | N140 | P93_24 | P94_40 | PAD | PC15 | PC26 | PC49 | SC27B | TAB109 | TAB113 | TAB165 | W2
